In a collection of fitness landscapes (doi:10.1126/science.1257360):
Whole data set: some 140,000 sequences, median “enrichment ratio after two sorts for PhoP signalling” near 0, cut for the highest 2% near 11. The list comes from a sample in which the highest values are over-represented; it also holds similar and randomly drawn sequences.

B1: PhoQ; a variant is named by its letters at X, in order, P23837 (parent)
chain: MKKLLRLFFPLSLRVRFLLATAAVVLVLSLAYGMVALIGYSVSFDKTTFRLLRGESNLFYTLAKWENNKLHVELPENIDKQSPTMTLIYDENGQLLWAQRDVPWLMKMIQPDWLKSNGFHEIEADVNDTSLLLSGDHSIQQQLQEVREDDDDAEMTHSVAVNVYPATSRMPKLTIVVVDTIPVELKSSYMVWSWFIYVLSANLLLVIPLLWVAAWWSLRPIEALAKEVRELEEHNRELLNPATTRELTSLVRNLNRLLKSERERYDKYRTTLTDLTHSLKTPLXXLQXXLRSLRSEKMSVSDAEPVMLEQISRISQQIGYYLHRASMRGGTLLSRELHPVAPLLDNLTSALNKVYQRKGVNISLDISPEISFVGEQNDFVEVMGNVLDNACKYCLEFVEISARQTDEHLYIVVEDDGPGIPLSKREVIFDRGQRVDTLRPGQGVGLAVAREITEQYEGKIVAGESMLGGARMEVIFGRQHSAPKDE

Variants of: B1
Assay: enrichment ratio after two sorts for PhoP signalling (ratio (wild type AVST 3.29)); higher = more functional
Conditions: with PhoP (E. coli)

Variant	enrichment ratio
GPHN	≤ 0.25
RDSY	≤ 0.25
HQTV	≤ 0.25
ISLP	≤ 0.25
DTRI	1.89
VMYN	≤ 0.25
KYIM	≤ 0.25
TGIM	≤ 0.25
STIM	15.3
SGDM	≤ 0.25
SEIM	15.1
SGIM	23.7
RGIM	≤ 0.25
YTIM	1.25
SGRM	≤ 0.25
SEWM	3.99
ITIM	≤ 0.25
SRIM	13.7
NCFV	≤ 0.25
ACCP	≤ 0.25
AHDV	≤ 0.25
IAPL	0.723
FWFH	≤ 0.25
NRLH	≤ 0.25
YSSN	≤ 0.25

Variant	enrichment ratio
IQGH	≤ 0.25
TQIM	17.9
TQPM	≤ 0.25
SAPM	2.5
SAGM	12.9
SAGD	≤ 0.25
SNIM	≤ 0.25
TQIV	1.59
SLIM	≤ 0.25
SQIM	20.8
TQGH	18.9
TQGP	≤ 0.25
YRHV	≤ 0.25
SCLV	9.82
QTDD	≤ 0.25
AISA	10.4
AFMR	≤ 0.25
MLCP	≤ 0.25
HKNV	≤ 0.25
RAQI	≤ 0.25
MIHT	≤ 0.25
DVMK	≤ 0.25
WFDE	≤ 0.25
HTHH	≤ 0.25
TQGQ	28

Variant	enrichment ratio
YDIM	≤ 0.25
TQGA	2.57
ATIM	19.5
ADIM	≤ 0.25
TQGG	1.42
TDIS	1.04
HSAY	≤ 0.25
EAHH	≤ 0.25
YEYT	≤ 0.25
DFEY	≤ 0.25
SSCC	17.1
NSCC	≤ 0.25
SQCC	8.97
SICC	17.3
TSCC	17.3
KYCC	≤ 0.25
KSCC	≤ 0.25
SSTC	10.3
SRCC	0.803
IQCC	≤ 0.25
SNCC	14.7
WICC	≤ 0.25
IFYT	≤ 0.25
FSGP	≤ 0.25
NGLQ	≤ 0.25

Variant	enrichment ratio
YYFP	≤ 0.25
TQCC	65
GTCC	≤ 0.25
DWCC	≤ 0.25
ITCC	≤ 0.25
FQCC	≤ 0.25
CTCC	≤ 0.25
YTCC	≤ 0.25
TTCC	11.5
STCC	13.7
EYTF	≤ 0.25
NSIQ	≤ 0.25
HLYG	≤ 0.25
PLPH	≤ 0.25
MDHD	≤ 0.25
IKKC	≤ 0.25
AHIL	≤ 0.25
ARSL	0.309
ANYN	≤ 0.25
ANSL	16.8
ANNL	15.7
ADVL	3.21
ANYM	0.253
ANVL	13.9
AIIL	1.11

Variant	enrichment ratio
HWVL	≤ 0.25
ANIL	22.8
ADSL	≤ 0.25
GFRD	≤ 0.25
EGVS	≤ 0.25
WVKG	≤ 0.25
NCEQ	≤ 0.25
GGVL	7.68
NKTR	≤ 0.25
AWCL	0.642
ANCL	21.8
TKIL	8.86
AQEL	≤ 0.25
WICL	≤ 0.25
AKIL	18.4
AQRL	≤ 0.25
AICL	17.5
AKCL	3.3
NICL	3.87
AQCL	16
ADIL	8.79
EAPP	≤ 0.25
VFQT	≤ 0.25
VNLF	≤ 0.25
YIYL	≤ 0.25

Variant	enrichment ratio
IDEK	≤ 0.25
TVNP	≤ 0.25
YDMC	≤ 0.25
WVMR	≤ 0.25
KNDA	≤ 0.25
NLGK	≤ 0.25
IKGA	≤ 0.25
WTQR	≤ 0.25
ADSG	1.26
ACSR	7.12
KKSG	≤ 0.25
ACSN	4.45
ARSG	≤ 0.25
TISN	13.4
WISN	≤ 0.25
AVSG	16.7
ACSG	12.3
AISG	19
TIKN	≤ 0.25
AHSG	6.86
FHWW	≤ 0.25
EFGD	≤ 0.25
HEGI	≤ 0.25
PMHY	≤ 0.25
DEAG	≤ 0.25

Variant	enrichment ratio
PCRA	≤ 0.25
MPIN	≤ 0.25
QRYD	≤ 0.25
DRYI	≤ 0.25
RDAL	≤ 0.25
KVFV	≤ 0.25
TISG	19.4
WISG	≤ 0.25
PISG	≤ 0.25
VGFY	≤ 0.25
MQYW	≤ 0.25
MMLQ	≤ 0.25
SQLQ	13.6
TPLQ	≤ 0.25
SNLQ	15.3
KQLQ	≤ 0.25
TMLQ	12.2
NMLQ	≤ 0.25
SILQ	6.96
LNLQ	≤ 0.25
YALQ	4.04
DPLQ	≤ 0.25
SALQ	17.5
YDYH	≤ 0.25
SRDH	≤ 0.25

Variant	enrichment ratio
TGMF	9.36
FPKH	≤ 0.25
PMKR	≤ 0.25
KGCL	≤ 0.25
DMWF	≤ 0.25
SAVH	7.41
DYTW	≤ 0.25
SYLQ	2.49
SQLA	11.7
SSLQ	14.5
SRLQ	0.442
STLQ	18.3
SFLQ	2.41
SLLQ	7.5
SQLT	11
SELQ	27.9
KYLQ	≤ 0.25
SQLS	7.34
SPLQ	≤ 0.25
SFQN	≤ 0.25
